The experiment in a line: sensitizers of A549 cells to miR-34 induction, primary screen, imaging, A549 dox-inducible miR-34, nuclei and caspase counts (AID 1347080). Note: test concentration not given here. The following applies: A549 miR-34 inducible, Hoechst nuclei count, 48 h; measured here: total cells with miR-34 induction; stronger effect = lower value.
For `COc1cccc2c1C(=O)c1c(O)c3c(c(O)c1C2=O)C[C@@](O)(C(C)=O)CC3O[C@H]1CC(N)C(O)C(C)O1` (stereo partly drawn), the cell count is 2300.
The value for `COc1cc(C=CC(=O)N2CCN(CC(=O)N3CCCC3)CC2)cc(OC)c1OC` was 8470; that for `CC(C)(O)CCC(O)[C@](C)(O)C1CC[C@@]2(O)C3=CC(=O)[C@@H]4CC(O)C(O)C[C@]4(C)[C@@H]3CC[C@]12C` (stereo partly drawn) was 10200; that for `O=C(O)c1cc(I)ccc1NC(=O)C(Cc1ccccc1)NCc1ccccc1` (stereo not drawn) was 8450.
To `COC(c1ccccc1)(c1ccccc1)C(Oc1nc(C)cc(C)n1)C(=O)O` (stereo not drawn) belongs 7820; to `CC1(C)O[C@H]2CC(=O)OC[C@]23[C@H]2CC[C@@]4(C)C(c5ccoc5)OC(=O)C5O[C@]54[C@@]2(C)C(=O)C[C@@H]13` (stereo partly drawn), 8580; to `C=CC[N+]1(C2C[C@H]3[C@@H]4CC[C@H]5CC(O)C(N6CCOCC6)C[C@]5(C)[C@@H]4CC[C@]3(C)C2OC(C)=O)CCCC1` (stereo partly drawn), 8100.
With `CC1C(NC(=O)C(=NOC(C)(C)C(=O)O)c2csc(N)n2)C(=O)N1S(=O)(=O)O` (stereo not drawn), the cell count is 7110.
Take `Cc1c(O)cccc1C(=O)NC(CSc1ccccc1)C(O)CN1C[C@H]2CCCC[C@H]2CC1C(=O)NC(C)(C)C` (stereo partly drawn): the cell count was 7710.
To `CC1(C)C=C(CN2CC(=Cc3ccc(F)cc3)C(=O)C(=Cc3ccc(F)cc3)C2)C(C)(C)N1O` belongs 6830; to `CC1CNc2c(cccc2S(=O)(=O)N[C@@H](CCCN=C(N)N)C(=O)N2CCC(C)CC2C(=O)O)C1` (stereo partly drawn), 7750; to `CN(C)C(=O)Nc1cccc(-c2ccc(N(C)C)cc2)c1`, 7650.
In the case of `CCC1C(=O)N(C)c2cnc(Nc3ccc(C(=O)NC4CCN(C)CC4)cc3OC)nc2N1C1CCCC1` (stereo not drawn), the cell count is 1360.
